Screening data deposited in PubChem BioAssay by National Center for Advancing Translational Sciences (NCATS).
Rows were chosen to be rich in hits. Some 18% of all compounds tested hit in one or more screens of this group.
VP16 counter = counter-screen for ROR gamma inhibitors: Gal4-VP16 reporter | Drosophila S2 Gal4-VP16 UAS-luciferase, luminescence, 20 h | Potency, µM (titrated, usually from 53.6 µM), inactives show at the highest dose activity, negative = inhibition, usual class: inhibitors | hit rate 3.5% among 310,000;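 further: Gal4-VP16 expression switched on by copper sulfate through the metallothionein promoter; potency means the concentration at half of the fitted maximal effect; nearly all actives have a fitted effect of over 50% in size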
TDP1 cell noCPT = qHTS for Inhibitors of human tyrosyl-DNA phosphodiesterase 1 (TDP1): qHTS in cells in absence of CPT; AID 686978, 2013; hit rate 15% among 420,000; DT40 Tdp1-/- hTDP1 cells, no CPT, ATP luminescence, 48 h; Potency, µM (titrated, usually from 46.2 µM), for inactives: at the top dose activity change, negative = growth inhibition, actives largely listed as inhibitors; further: potency means the concentration at half of the fitted maximal effect; nearly all actives have a fitted effect of over 55% in size
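Growth of hTDP1-complemented DT40 Tdp1-knockout cells is measured by ATP luminescence after at least 48 hr compound exposure at 37 °C, with DMSO substituting for the 20 nM CPT used in the parallel screen.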
TDP1 cell CPT = DT40-hTDP1 cell growth loss with CPT. hit rate 12% among 420,000. chicken DT40 Tdp1-/-;hTDP1 cells + 20 nM CPT, ATP luminescence, 48 h. Potency, µM (doses to about 46.2 µM), inactives show at the top dose activity change, negative = growth inhibition, hits mostly inhibitors; further: potency means the concentration at half of the fitted maximal effect; nearly all actives have a fitted effect of over 55% in size
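Chicken DT40 Tdp1-/- cells stably complemented with human TDP1 were seeded at 400 cells/well in medium containing 20 nM camptothecin, exposed to pin-transferred compounds, and grown at 37 °C for at least 48 hr. Viability was read as ATP luminescence.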
LDHA inh = inhibitors of human lactate dehydrogenase A. P00338. purified LDHA, NADH/diaphorase-resazurin fluorescence; active compounds read low. hit rate 0.15% among 480,000. activity change, % (values are at about 110 or 230 µM); in the data active means activity change below about -30%; inconclusive means mostly about -25% to -30%;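 further: plate controls were DMSO wells for no effect and wells without enzyme for full effect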
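Human LDH5 (2 nM) was incubated with 0.06 mM NADH and 0.2 mM pyruvate for 5 min at room temperature in Tris pH 7.4. Remaining NADH was coupled through diaphorase/resazurin, and resorufin fluorescence was read at 0 and 20 min.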
RORg inh = ROR gamma (mouse) transcription inhibition; Potency, µM (titrated, usually from 53.6 µM), inactives show at the highest dose activity change, negative = inhibition, hits mostly inhibitors; P51450; hit rate 5.4% among 310,000; Drosophila S2 Gal4-RORgamma UAS-luciferase reporter, 20 h; further: potency means the concentration at half of the fitted maximal effect; nearly all actives have a fitted effect of over 60% in size
Target sequence (P51450 whole entry, looked up, the tested form may be a part): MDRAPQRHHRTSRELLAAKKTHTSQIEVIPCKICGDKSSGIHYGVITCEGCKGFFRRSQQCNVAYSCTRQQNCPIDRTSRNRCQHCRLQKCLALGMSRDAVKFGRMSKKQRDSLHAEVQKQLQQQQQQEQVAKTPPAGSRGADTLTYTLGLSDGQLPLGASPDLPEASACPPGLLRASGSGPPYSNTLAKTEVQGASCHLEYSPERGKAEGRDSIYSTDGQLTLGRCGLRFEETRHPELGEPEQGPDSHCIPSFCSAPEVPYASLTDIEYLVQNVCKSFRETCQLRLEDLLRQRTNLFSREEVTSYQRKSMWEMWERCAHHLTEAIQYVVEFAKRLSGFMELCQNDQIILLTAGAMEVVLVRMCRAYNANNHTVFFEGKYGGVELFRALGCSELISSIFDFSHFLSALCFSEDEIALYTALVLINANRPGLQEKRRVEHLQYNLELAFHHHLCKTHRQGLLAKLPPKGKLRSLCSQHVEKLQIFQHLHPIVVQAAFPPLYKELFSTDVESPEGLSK
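Stably transfected Drosophila Schneider cells are the test system, with ROR gamma fused to Gal4 and luciferase under UAS control; luminescence is read after 20 hr of 700 uM copper sulfate induction at ambient temperature.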
IL-1B inflam inh = blocks inflammasome-driven IL-1 beta release; AID 743279; activity change, % at 57.5 µM; hit rate 4.7% among 360,000; THP-1 LPS/ATP IL-1B secretion, AlphaLISA, 16 h; active compounds read low; in the data active means activity change below about -50%; inconclusive means mostly about -30% to -49%
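THP-1 cells pretreated 1 hr with compounds (up to 57.5 uM final), then stimulated with LPS (250 ng/mL final) plus ATP (1.25 mM final); secreted IL-1B measured by AlphaLISA after 16 hr, decreased signal indicating inhibition.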
* marks the source's active call; other numbers are inactive results. Unless noted, the call rests on the fitted dose curve; in most records, active means well fitted curve in the direction sought with a large enough effect; inconclusive means small, poorly fitted or top-dose-only effect, or another doubt; inactive means no such curve, though single readings can be large; an effect the other way counts as inactive or inconclusive. Unless noted, on the % scale 0 is the no-effect control and ±100 the full control effect.

`O=C(Nc1ccccc1Br)c1cnn2c(C(F)F)cc(C3CC3)nc12` gave LDHA inh 1.5.
CCOc1ccc(/C=N/NC(=O)C(O)c2ccccc2)c(O)c1 (stereo not given) was read as VP16 counter 2µM*, TDP1 cell noCPT inconclusive, TDP1 cell CPT 4.11µM*, LDHA inh 0.8, RORg inh 0.794µM* and IL-1B inflam inh 94.5.
`CCc1cccc(NS(=O)(=O)c2ccc3c(c2)NC(=O)C(C)S3)c1` (stereo not given) gave VP16 counter inconclusive, TDP1 cell noCPT inconclusive, TDP1 cell CPT 20.6µM*, LDHA inh -0.5, RORg inh 39.9% and IL-1B inflam inh -9.5.
Screening NC(=O)C1(N2CCCCC2)CCN(CC(=O)Nc2ccccc2Sc2ccccc2)CC1 returned VP16 counter -5.2%, TDP1 cell noCPT inconclusive, TDP1 cell CPT inconclusive, LDHA inh -4.3, RORg inh 27.3% and IL-1B inflam inh -78.6*.
Screening Cc1ccc(S(=O)(=O)/N=C2\C=C(NS(=O)(=O)c3ccccc3)C(=O)c3ccccc32)cc1 returned TDP1 cell noCPT 25.9µM*, TDP1 cell CPT 20.6µM*, LDHA inh 39.0 and IL-1B inflam inh 49.4.
Screening N#Cc1ccc(C(=O)Nc2nnc(-c3cccs3)o2)cc1 returned VP16 counter 1µM*, TDP1 cell noCPT 7.31µM*, TDP1 cell CPT 5.17µM*, LDHA inh 0.8, RORg inh 0.708µM* and IL-1B inflam inh 34.1.
`COc1ccccc1C=C1CCc2ccccc2C1=O` gave TDP1 cell noCPT inconclusive, TDP1 cell CPT inconclusive, LDHA inh 3.6 and IL-1B inflam inh -7.2.
For COc1ccccc1N1N=C(c2ccc([N+](=O)[O-])cc2)CC1c1ccccc1 (stereo not given) the results were VP16 counter 2.4%, TDP1 cell noCPT inconclusive, TDP1 cell CPT inconclusive, LDHA inh 0.4, RORg inh 0.0% and IL-1B inflam inh -14.6.
Screening Cc1ccc(/C=N/NC(=O)c2ccc(-c3ccccc3)cc2)o1 returned VP16 counter inconclusive, TDP1 cell noCPT inconclusive, TDP1 cell CPT -3.5%, LDHA inh -11.6, RORg inh 12.6µM* and IL-1B inflam inh -8.2.
Screening O=C(Cc1cccc(C(F)(F)F)c1)NCCc1ccccn1 returned LDHA inh 11.3.
Screening CCN(CC)CC(O)COc1ccc2c(c1)c(C(C)=O)c(C)n2CC (stereo not given) returned LDHA inh 18.8.
For COCCn1c(C)cc(C(=O)COC(=O)c2c(C)nn(Cc3ccccc3)c2Cl)c1C the results were LDHA inh 9.3.
For COc1ccc(-c2oc3cc(O)c(OC)c(O)c3c(=O)c2OC)cc1O the results were TDP1 cell noCPT 0.92µM*, TDP1 cell CPT 0.92µM*, LDHA inh 31.0 and IL-1B inflam inh 50.3.
Cc1cccc(C2CC(c3ccc(Cl)cc3)Nc3nc(N)nn32)c1 (stereo not given) was read as VP16 counter -11.8%, TDP1 cell noCPT inconclusive, TDP1 cell CPT inconclusive, LDHA inh -0.8, RORg inh -4.7% and IL-1B inflam inh -25.4.
`Cc1nc(-c2ccccc2F)sc1C(=O)NC1C=CS(=O)(=O)C1` (stereo not given) gave LDHA inh -0.4.
CCNCc1ccc(C)o1 was read as LDHA inh -3.8.
For O=C(O)c1ccc(NC(=S)NC2CCCCC2)cc1 the results were VP16 counter -10.3%, TDP1 cell noCPT -5.0%, TDP1 cell CPT 13.2%, LDHA inh 0.0, RORg inh -7.5% and IL-1B inflam inh 0.0.
Screening c1ccc2cc(OCCSc3nc4ccccc4o3)ccc2c1 returned LDHA inh 2.9.
For Cc1ccc(Cn2c(=S)[nH]c3ccc(N4CCOCC4)cc3c2=O)o1 the results were VP16 counter 3.98µM*, TDP1 cell noCPT 16.4µM*, TDP1 cell CPT inconclusive, LDHA inh 43.0, RORg inh 3.16µM* and IL-1B inflam inh inconclusive.
`COc1ccc(S(=O)(=O)N2CCCCC2)cc1NCC(=O)Nc1ccc(C)cc1` gave VP16 counter 3.55µM*, TDP1 cell noCPT 9.2µM*, TDP1 cell CPT 16.4µM*, LDHA inh 5.5, RORg inh 27.9% and IL-1B inflam inh -2.6.
`Fc1cc(CSc2nccc(C(F)(F)F)n2)c2ncccc2c1` gave LDHA inh 10.0.
For Clc1ccc(CCNC(c2ccc(Cl)cc2)c2nnc(-c3ccccc3)o2)cc1 (stereo not given) the results were TDP1 cell noCPT 23.1µM*, TDP1 cell CPT inconclusive and LDHA inh 0.6.
For O=S(=O)(c1ccc(Cl)cc1)N1CCC2(CC1)OCCN2S(=O)(=O)c1cccs1 the results were TDP1 cell noCPT 18.4µM*, TDP1 cell CPT inconclusive, LDHA inh -0.8 and IL-1B inflam inh -12.6.
O=C(Nc1ccccc1Oc1cccnc1)C1CCCN(Cc2ccccc2O)C1 (stereo not given) was read as VP16 counter -0.9%, TDP1 cell noCPT 14.6µM*, TDP1 cell CPT inconclusive, LDHA inh 2.2, RORg inh -14.6% and IL-1B inflam inh -19.1.
For CCOc1ccccc1CNC(=O)CCn1ccc(C)n1 the results were LDHA inh -15.5.
CCc1ccc(C(=O)NCc2ccc(N3CCCN(C)CC3)nc2)o1 was read as LDHA inh 5.0.
`CNS(=O)(=O)c1cc(NS(=O)(=O)c2ccc(Br)cc2Cl)ccc1C` gave LDHA inh -15.0.
`CC(C)OCCCNC(=O)c1ccc(-n2c(-c3ccccc3)cc3c2CCCC3)cc1` gave TDP1 cell noCPT 16.4µM*, TDP1 cell CPT inconclusive and LDHA inh 7.1.
COc1cccc(-c2nc(-c3ccc4c(c3)CCC4)cs2)c1OC was read as LDHA inh -10.5.
Cn1nc(C(C)(C)C)cc1NC(=O)Nc1cc(Cl)cc(Cl)c1 was read as VP16 counter -10.8%, TDP1 cell noCPT inconclusive, TDP1 cell CPT 16.4µM*, LDHA inh 7.1, RORg inh inconclusive and IL-1B inflam inh -98.0*.
Screening CCOC(=O)c1ccccc1NC(=O)c1c(C)oc2ncnc(N3CCOCC3)c12 returned TDP1 cell noCPT 20.6µM*, TDP1 cell CPT inconclusive and LDHA inh 3.5.
